From PubChem
A selection: hits, their analogues and other compounds. The true share with any hit is near 6.7%.
Tcruzi prolif – inhibitors of T. cruzi proliferation. T. cruzi beta-gal in NIH3T3, GalScreen luminescence, 90 h. inhibition, % at 8.34 µM. hit rate 5.9% among 77,000. AID 624255;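 active = mean inhibition above about 93%, with at least 55% of replicates each passing it, limit read from the data, passing the limit was not always enough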
Pf Dd2 inh – inhibitors of Plasmodium falciparum Dd2 growth; P. falciparum Dd2 growth, SYBR Green, 72 h; hits give low values; activity change, % at 10 µM; hit rate 2.3% among 94,000; in the data active = activity change below about -80%
C diff HTS – inhibitors of Clostridium difficile growth; growth activity, negative = inhibition, % at 16 µg/mL (by protocol); Clostridium difficile clinical isolate growth, OD600, 24 h; hits give low values; hit rate 0.25% among 86,000;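 active = mean growth activity at or below -80% and every replicate also at or below -80%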;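 note: 0% = DMSO wells and -100% = levofloxacin 16 µg/mL wells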
Starred values were filed as active, the others as inactive; . = not tested or not shown; ! = not active in a repeat.

SMILES	Tcruzi prolif	Pf Dd2 inh	C diff HTS
C[C@@H]1CN([C@@H](C)CO)C(=O)c2c(c3ccccc3n2C)-c2ccccc2CO[C@H]1CN(C)S(=O)(=O)c1ccc(C(F)(F)F)cc1	.	-89*	45
C[C@@H]1CCCCO[C@H](CN(C)S(=O)(=O)c2ccccc2)[C@H](C)CN([C@@H](C)CO)C(=O)c2cc(NC(=O)C3CCCCC3)ccc2O1	38	-73	-3
N#Cc1cccc(-c2ccc3c(c2)[C@@H]2[C@@H](CCN2C(=O)C2CCCCC2)[C@H](CO)N3)c1	83	-15	10
COc1cccc(S(=O)(=O)N(C)C[C@@H]2Oc3cc(Br)ccc3S(=O)(=O)N([C@@H](C)CO)C[C@@H]2C)c1	.	-56	7
COc1ccccc1C#Cc1ccc([C@@H]2[C@@H](C#N)N(C(=O)C3CCCCC3)[C@@H]2CO)cc1	.	-51	-3
C[C@H]1CN([C@@H](C)CO)S(=O)(=O)c2ccc(-c3ccc(C(=O)N(C)C)cc3)cc2O[C@@H]1CN(C)C(=O)C1CCC1	-4	-42	-5
CC(C)CC#Cc1cnc2c(c1)C(=O)N([C@H](C)CO)C[C@@H](C)[C@H](CN(C)C(=O)Nc1cc(F)ccc1F)O2	107	-83*	-7
COCC#Cc1cnc2c(c1)C(=O)N([C@@H](C)CO)C[C@H](C)[C@H](CN(C)C(=O)C1CCC1)O2	54	21	4
CC=Cc1ccc2n(c1=O)C[C@@H]1[C@@H](CO)[C@H](C(=O)NCc3ccccn3)[C@H]2N1CC1CC1 (mixture of isomers)	60	1	-4
COc1ccc2c3c([nH]c2c1)[C@@H](CO)N(C(=O)C1CC1)CC31CCN(S(C)(=O)=O)CC1	.	25	5
COCC(=O)Nc1ccc2c(c1)C(=O)N(C)[C@@H]1CC[C@@H](CC(=O)Nc3ccccc3)O[C@H]1CO2	-9	-15	5
CN1c2ccc(C#Cc3cccnc3)cc2[C@@H]2[C@@H](CCN2C(=O)C2CCC2)[C@H]1CO	.	-67	-15
COc1ccc(S(=O)(=O)N(C)C[C@@H]2Oc3c(NC(=O)Nc4c(C)noc4C)cccc3C(=O)N([C@H](C)CO)C[C@H]2C)cc1	68	-18	.
C[C@H]1CN([C@@H](C)CO)S(=O)(=O)c2ccc(-c3ccccc3)cc2O[C@H]1CN(C)C(=O)Nc1ccccc1F	45	-81*	.
C[C@H](CO)N1C[C@H](C)[C@@H](CN(C)S(=O)(=O)c2ccccc2)OCCCC[C@H](C)Oc2ccc(NC(=O)Nc3cccc4ccccc34)cc2C1=O	84	-43	-1
COc1cc(CN2[C@@H]3CNC[C@H]2C3c2ccc(-c3ccccc3C)cc2)cc(OC)c1 (stereo not given in full)	.	-21	14
O=C(Nc1ccc(C(F)(F)F)cc1)N1C[C@@H]2N[C@H](C1)C2c1ccc(/C=C/c2ccccc2)cc1 (stereo not given in full)	.	-90*!	-100*
C[C@H]1CCCCO[C@@H](CN(C)Cc2ccccc2)[C@@H](C)CN([C@@H](C)CO)C(=O)c2cc(NC(=O)Nc3ccc4c(c3)OCO4)ccc2O1	94	-86*	-3
C[C@@H]1CN([C@H](C)CO)C(=O)c2ccccc2-c2ccccc2CO[C@H]1CN(C)C(=O)Nc1cccc(Cl)c1Cl	.	-94*	-7
COc1ccc(NC(=O)N(C)C[C@@H]2OCCCC[C@@H](C)Oc3ccc(NC(=O)Nc4ccc(F)cc4)cc3C(=O)N([C@@H](C)CO)C[C@H]2C)cc1	-25	39	3
C[C@@H]1CN([C@@H](C)CO)C(=O)Cc2cc(NC(=O)Nc3ccc(F)cc3)ccc2O[C@H]1CN(C)CC1CCCCC1	21	-89*	10
c1ccc(CN2C[C@@H]3N[C@H](C2)C3c2ccc(-c3ccncc3)cc2)cc1 (stereo not given in full)	.	-84*	-5
C[C@H](CO)N1C[C@H](C)[C@H](CN(C)Cc2ccc(-c3ccccc3)cc2)Oc2c(NC(=O)Nc3ccc4c(c3)OCO4)cccc2C1=O	46	-2	3
COc1cccc(-c2ccc3c(c2)O[C@@H](CN(C)C(=O)c2ccccc2F)[C@H](C)CN([C@H](C)CO)S3(=O)=O)c1	.	-79	1
C[C@H](CO)N1C[C@H](C)[C@H](CN(C)S(=O)(=O)c2ccc(F)cc2)Oc2ccc(NS(=O)(=O)c3ccc(Cl)cc3)cc2C1=O	40	-93*	1
SMILES	Tcruzi prolif	Pf Dd2 inh	C diff HTS
CCCC(=O)N1CCC2(CC1)CN(Cc1ccc(Cl)cc1)[C@@H](CO)c1[nH]c3cc(OC)ccc3c12	.	-84*	13
C[C@@H]1CN([C@@H](C)CO)C(=O)c2ccccc2-c2ccccc2CO[C@H]1CN(C)C(=O)Nc1cccc(Cl)c1Cl	.	-95*	-10
CN(C)CCCNC(=O)C[C@H]1CC[C@@H]2[C@H](COC[C@H](O)CN2Cc2cccc(F)c2)O1	-51	15	3
C[C@H]1CN([C@@H](C)CO)C(=O)c2cc(NC(=O)Cc3cn(C)c4ccccc34)ccc2O[C@@H]1CN(C)CC1CC1	.	-83*	4
COc1ccc2c3c(n(C)c2c1)[C@@H](CO)N(C(=O)Nc1ccc(F)cc1)CC31CCN(Cc2ccccn2)CC1	.	-88*	-2
CCC(=O)N1C[C@H](O)COC[C@H]2O[C@H](CC(=O)NCC3CCCCC3)CC[C@@H]21	74	3	-3
C[C@H](CO)N1C[C@H](C)[C@H](CN(C)Cc2ccc(C(=O)O)cc2)Oc2ccc(NC(=O)Cc3ccccc3)cc2CC1=O	-34	9	-4
CO[C@@H]1CN(C)C(=O)c2cc(NC(=O)Nc3ccc(F)cc3)ccc2OC[C@H](C)NC[C@H]1C	-100	-8	1
CO[C@@H]1CN(C)C(=O)c2cc(NC(=O)C3CC3)ccc2OC[C@@H](C)N(Cc2cncnc2)C[C@@H]1C	17	28	1
COc1ccc2c3c([nH]c2c1)[C@H](CO)N(Cc1cccc(Cl)c1)CC31CCN(C(C)=O)CC1	.	-89*	-1
Cc1ccc(S(=O)(=O)N(C)C[C@@H]2OCCCC[C@@H](C)Oc3ccc(NC(=O)Nc4ccccc4)cc3C(=O)N([C@H](C)CO)C[C@@H]2C)cc1	45	-86*	10
C[C@@H]1CN([C@@H](C)CO)C(=O)c2cccc(NC(=O)CCCCCC(=O)Nc3ccccc3N)c2O[C@@H]1CN(C)Cc1ccc2c(c1)OCO2	.	-89*	-3
O=C(C[C@@H]1C[C@H]2c3cc(NS(=O)(=O)c4ccccc4)ccc3O[C@H]2[C@@H](CO)O1)N1CCOCC1	46	-2	-8
CO[C@H]1CN(C)C(=O)c2ccc(NC(=O)c3ccc(-c4ccccc4)cc3)cc2OC[C@H](C)NC[C@@H]1C	.	-44	-9
